High-throughput results (PubChem)
Shown are actives, neighbours in structure and some others; about 3% of the full set was active somewhere.
FBA Mtb inh: Mtb fructose-bisphosphate aldolase inhibition. P9WQA3. inhibition, % at 1 µM. purified M. tuberculosis FBA, fluorescence read-out. AID 588726. hit rate 2.3% among 360,000;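 note: 0% = vehicle and 100% = reference inhibitor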
FadD28 FP inh: M. tuberculosis FadD28 bisubstrate binding inhibition. hit rate 0.22% among 360,000. AID 588549. FadD28 bisubstrate probe binding, fluorescence polarization. inhibition, % at 12.5 µM; in the data active = inhibition above about 8.5%, passing the limit was not always enough
Rv3671c protease: Rv3671c (M. tuberculosis) protease inhibition. P9WHR9. inhibition, % at 5.96 µM. hit rate 0.048% among 320,000; in the data active = inhibition above about 38%;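 note: extracellular domain of Rv3671c used as enzyme; 0% = enzyme with DMSO and 100% = no enzyme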
Target sequence (P9WHR9 whole entry, looked up, the tested form may be a part): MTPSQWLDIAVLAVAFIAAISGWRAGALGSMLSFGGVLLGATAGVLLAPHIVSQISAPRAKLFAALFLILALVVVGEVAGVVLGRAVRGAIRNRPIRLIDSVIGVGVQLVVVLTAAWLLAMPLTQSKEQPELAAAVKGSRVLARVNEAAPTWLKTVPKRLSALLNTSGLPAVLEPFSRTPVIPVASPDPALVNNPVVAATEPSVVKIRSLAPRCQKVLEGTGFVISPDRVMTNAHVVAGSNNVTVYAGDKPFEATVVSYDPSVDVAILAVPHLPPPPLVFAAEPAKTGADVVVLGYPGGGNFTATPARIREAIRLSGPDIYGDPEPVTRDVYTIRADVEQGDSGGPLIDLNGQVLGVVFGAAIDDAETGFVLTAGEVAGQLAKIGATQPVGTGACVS
GDH-TPI counter-1: inhibits GDH-TPI coupling enzymes, artifact for Mtb FBA screen; GDH-TPI coupled enzyme counterscreen, NADH absorbance; inhibition, % at 4.8 µM; hit rate 1.2% among 360,000; AID 588335; in the data active = inhibition above about 30%;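 note: 0% = DMSO wells and 100% = wells lacking the enzyme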
BioA inh: blocks M. tuberculosis BioA enzyme activity; purified M. tuberculosis BioA enzyme, plate reader; AID 602481; inhibition, % at 9.99 µM; hit rate 0.096% among 360,000; in the data active = inhibition above about 40%
Mtb FBA confirm: confirmation of M. tuberculosis fructose-bisphosphate aldolase inhibitors | shares compounds with FBA Mtb inh | purified M. tuberculosis FBA, fluorescence read-out | inhibition, % at 1 µM | hit rate 78% among 5,600 | AID 651616;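 note: 0% = vehicle wells and 100% = reference inhibitor wells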
GDH-TPI counter-2: GDH-TPI inhibition counter-screen for FBA inhibitors; shares compounds with FBA Mtb inh; GDH-TPI coupled enzyme counterscreen, fluorescence; inhibition, % at 1 µM; hit rate 81% among 5,600; AID 652141; in the data active = inhibition above about 10%
Active calls of the source: *. Cut-off read from the data, not from the text of the source, unless noted: active = inhibition above about 27%; inactive = the rest.

For CCCC(=O)Nc1ccc2c(c1)C(=O)N(C)C[C@@H](OC)[C@@H](C)CN(Cc1cccc(F)c1)[C@@H](C)CO2 the results were BioA inh 1.0.
For CSc1nc(N)c2c3c(sc2n1)CN(C)CC3 the results were FBA Mtb inh 39.1*, FadD28 FP inh -2.1, Rv3671c protease -5.2, GDH-TPI counter-1 20.6, BioA inh 2.7, Mtb FBA confirm 47.5* and GDH-TPI counter-2 33.6*.
`Cc1ccn2c(NCc3ccccc3)c(-c3cccc(SC4CCCCC4)c3)nc2c1` gave FBA Mtb inh 28.3*, FadD28 FP inh -0.2, Rv3671c protease 10.7, GDH-TPI counter-1 13.2, BioA inh -6.5, Mtb FBA confirm 38.6* and GDH-TPI counter-2 30.0*.
For Cc1cccn2c(=O)c(/C=C(\C#N)C(=O)NCc3ccco3)c(N3CCOCC3)nc12 the results were FBA Mtb inh 14.1, FadD28 FP inh -0.7, Rv3671c protease 4.1, GDH-TPI counter-1 8.9 and BioA inh 1.6.
For CCOC(=O)C(C)Sc1nc(-c2ccco2)cc(C(F)(F)F)c1C#N (stereo unspecified) the results were FBA Mtb inh 29.1*, FadD28 FP inh -2.8, Rv3671c protease -5.4, GDH-TPI counter-1 2.8, BioA inh 0.0, Mtb FBA confirm 123.9* and GDH-TPI counter-2 95.0*.
CCOC(=O)C1CCCN(S(=O)(=O)c2cc3[nH]c(=O)c(=O)[nH]c3cc2C)C1 (stereo unspecified) was read as FBA Mtb inh 47.5*, FadD28 FP inh -0.8, Rv3671c protease 5.4, GDH-TPI counter-1 18.8, BioA inh -0.9, Mtb FBA confirm 83.3* and GDH-TPI counter-2 58.2*.
CC(=O)c1ccc(C(=O)N2CCCC(C(=O)c3cc(F)ccc3F)C2)s1 (stereo unspecified) was read as FBA Mtb inh -2.9, FadD28 FP inh -0.5, Rv3671c protease -4.3, GDH-TPI counter-1 11.0 and BioA inh 37.6.
For N#Cc1ccc(-c2ccc(OCC3CNC(=O)O3)cc2)cc1 (stereo unspecified) the results were FBA Mtb inh 43.8*, FadD28 FP inh -2.8, Rv3671c protease 3.0, GDH-TPI counter-1 0.0, BioA inh 0.6, Mtb FBA confirm active and GDH-TPI counter-2 active.
C=CCn1c(-c2ccccc2)nc(=S)c2c1CCCC2 was read as FBA Mtb inh 4.2, FadD28 FP inh -0.9, Rv3671c protease -3.5, GDH-TPI counter-1 -4.6 and BioA inh 4.3.
Screening CO[C@@H]1CN(C)C(=O)c2cc(NC(=O)NC(C)C)ccc2OC[C@@H](C)N(Cc2ccccc2)C[C@H]1C returned BioA inh 1.9.
For Cc1ccc(Cn2c(N)c(S(=O)(=O)c3cccs3)c3nc4ccccc4nc32)cc1 the results were FBA Mtb inh 18.0, FadD28 FP inh -1.1, Rv3671c protease 6.2, GDH-TPI counter-1 8.5 and BioA inh -1.9.
For CCOC(=O)c1cc(C#N)c(SCC(=O)O)[nH]c1=O the results were FBA Mtb inh 42.5*, FadD28 FP inh -3.1, Rv3671c protease 10.3, GDH-TPI counter-1 16.7, Mtb FBA confirm 32.3* and GDH-TPI counter-2 22.5*.
Screening Cc1cc(OCC(=O)NCCCN2CCOCC2)c2c(C)c(C)c(=O)oc2c1 returned FBA Mtb inh 86.1*, FadD28 FP inh -0.2, Rv3671c protease 3.6, GDH-TPI counter-1 10.3, BioA inh 9.1, Mtb FBA confirm 129.3* and GDH-TPI counter-2 144.2*.
Screening CCN(CC)c1ccc2c(C)c(CN3CCOCC3)c(=O)oc2c1 returned FBA Mtb inh 88.0*, FadD28 FP inh -4.0, Rv3671c protease -3.7, GDH-TPI counter-1 17.0, BioA inh -0.2, Mtb FBA confirm -3.1 and GDH-TPI counter-2 -5.3.
For CC1=C(C(=O)OCCOC(C)C)C(c2cccnc2)C2=C(CCCC2=O)N1 (stereo unspecified) the results were FBA Mtb inh 31.4*, FadD28 FP inh -0.4, Rv3671c protease -2.5, GDH-TPI counter-1 3.7, BioA inh 2.4, Mtb FBA confirm active and GDH-TPI counter-2 active.
Nc1c(C(=O)NC2CCCC2)c2nc3ccccc3nc2n1CC1CCCO1 (stereo unspecified) was read as FBA Mtb inh 47.3*, FadD28 FP inh -1.2, Rv3671c protease -47.0, GDH-TPI counter-1 19.6, BioA inh -3.5, Mtb FBA confirm active and GDH-TPI counter-2 active.
For CC1CCCCN1CCNC(=O)c1cnn2ccccc12 (stereo unspecified) the results were FBA Mtb inh 40.4*, FadD28 FP inh 0.2, Rv3671c protease 3.9, GDH-TPI counter-1 16.0, BioA inh -3.8, Mtb FBA confirm 23.1 and GDH-TPI counter-2 13.7*.
Cc1nc2ccc(NC(=O)N3CCOCC3)cc2nc1C was read as FBA Mtb inh 42.6*, FadD28 FP inh -2.4, Rv3671c protease -11.4, GDH-TPI counter-1 8.9, BioA inh -0.3, Mtb FBA confirm active and GDH-TPI counter-2 147.3*.
Screening O=C(C[C@H]1C[C@@H]2c3cc(NC(=O)NC4CCCC4)ccc3O[C@@H]2[C@@H](CO)O1)NCCN1CCCCC1 returned BioA inh 0.4.
Screening CC(=O)c1ccc(N2CCN(c3ccc(S(=O)(=O)NCCN(C)C)cc3[N+](=O)[O-])CC2)cc1 returned FBA Mtb inh -5.3, FadD28 FP inh -0.3, Rv3671c protease 3.2 and GDH-TPI counter-1 14.7.
`C[C@H]1CN([C@@H](C)CO)C(=O)c2cc(C#CC(C)(C)O)cnc2O[C@@H]1CN(C)C(=O)CC1CC1` gave BioA inh -0.2.
`CCCc1cn(CC[C@@H]2CC[C@@H](NC(=O)C3CCOCC3)[C@H](CO)O2)nn1` gave BioA inh -0.7.
`CNc1cncc(-c2ccc(F)cc2F)n1` gave FBA Mtb inh 111.5*, FadD28 FP inh -0.2, GDH-TPI counter-1 14.3, BioA inh -2.8, Mtb FBA confirm 103.7* and GDH-TPI counter-2 67.7*.
Screening Cc1c(O)ccc2c(CN(C)Cc3ccccc3)cc(=O)oc12 returned FBA Mtb inh 47.1*, FadD28 FP inh -4.5, Rv3671c protease 6.5, GDH-TPI counter-1 16.0, BioA inh 0.8, Mtb FBA confirm 56.2* and GDH-TPI counter-2 51.4*.
For Cc1ccc(C)c(-n2c3nc(=O)[nH]c(=O)c-3cc3cc([N+](=O)[O-])ccc32)c1 the results were FBA Mtb inh -0.4, FadD28 FP inh 1.9, Rv3671c protease 30.3, GDH-TPI counter-1 24.7 and BioA inh 1.6.
Screening C[C@H]1CN([C@@H](C)CO)C(=O)Cc2cc(NC(=O)c3ccncc3)ccc2O[C@H]1CN(C)Cc1ccc(Cl)c(Cl)c1 returned BioA inh 0.1.
For NC(=O)c1ccc2c(=O)n3c(-c4cc(Cl)c(N)c(Cl)c4)csc3nc2c1 the results were FBA Mtb inh 2.6, FadD28 FP inh -4.6, Rv3671c protease -14.4, GDH-TPI counter-1 10.8 and BioA inh -0.2.
CCC(C)Sc1ccc(-c2nc3ccc(Cl)cn3c2NCc2ccccc2)cc1 (stereo unspecified) was read as FBA Mtb inh 1.8, FadD28 FP inh -1.5, Rv3671c protease 4.8, GDH-TPI counter-1 11.7 and BioA inh -0.6.
`Nc1c(C(=O)OCC2CCCO2)c2nc3ccccc3nc2n1C1CCCC1` (stereo unspecified) gave FBA Mtb inh 49.3*, FadD28 FP inh 0.4, Rv3671c protease -5.9, GDH-TPI counter-1 9.8, Mtb FBA confirm 81.7* and GDH-TPI counter-2 58.3*.
CCN1CCSc2ccc(C(=O)NCc3ccc(OC(C)C)cc3)cc21 was read as FBA Mtb inh 41.7*, FadD28 FP inh 0.3, Rv3671c protease 8.3, GDH-TPI counter-1 15.3, BioA inh 0.4, Mtb FBA confirm 80.5* and GDH-TPI counter-2 55.7*.
